# Measured values: PubChem BioAssay
# Unmarked numbers belong to inactive results. Active and inactive are the calls of the source.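 How the source made its calls: active means growth inhibition above 50% at the single 2 µM test dose, taken to imply half-maximal potency below 2 µM; inactive means the rest.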
# Experiment: antimalarial activity against Dd2 strain (AID 2302);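 further: 0% = DMSO untreated growth and 100% = chloroquine plus artemisinin killed control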
# Conditions: P. falciparum Dd2 in RBCs, LDH growth readout, 72 h; at 2 µM; active compounds read high
row,Structure (SMILES),growth inhibition
1,COCCNCc1ccc(-c2ccc(CN(C(=O)Nc3ccccc3)C3CCN(Cc4ccccc4)CC3)cc2)cc1,39%
2,Cc1csc(-c2ccc3[nH]cc(C4=CCN(C)CC4)c3c2)n1,78% (active)
3,CCCCn1c(C)c(C(=O)OCC)c2cc(OC(C)=O)c(Br)cc21,79% (active)
4,Cc1csc(NC2=NCCN2)n1,1%
5,O=[N+]([O-])c1ccc(Oc2c(Cl)cc(S(=O)(=O)NC3CCC(CN4CCC(c5c[nH]c6ccccc56)CC4)CC3)cc2Cl)c(Cl)c1 (stereo not given),64% (active)
6,CN1CC=C(c2c[nH]c3ccc(OCc4ccccc4)cc23)CC1,97% (active)
7,COc1ccc(CC(C)NCC(O)c2ccc(Cl)c(Cl)c2)cc1 (stereo not given),96% (active)
8,COC(=O)c1ccc(CC(C)NCC(O)c2ccccc2Cl)cc1 (stereo not given),55% (active)
9,Cc1cc(C(=O)NC2CCN(CC3(c4ccc(Cl)cc4)CCC3)CC2)on1,95% (active)
10,O=C(/C=C/c1cc(F)cc(C(F)(F)F)c1)N1CCC(CN2CCC(c3c[nH]c4ccccc34)CC2)CC1,74% (active)
11,CS(=O)(=O)Nc1ccc2[nH]cc(C3CCN(CC4CCC(NC(=O)/C=C/c5ccc(Cl)c(Cl)c5)CC4)CC3)c2c1 (stereo not given),86% (active)
12,c1ccc2c(NCCCCCCCCCNc3c4ccccc4nc4ccccc34)c3ccccc3nc2c1,95% (active)
13,CC(Cc1ccc(Oc2ccccc2)cc1)NCC(O)c1cccc(C(F)(F)F)c1 (stereo not given),99% (active)
14,COC(=O)/C=C/c1ccc(C[C@@H](C)NC[C@H](O)c2cccc(C(F)(F)F)c2)cc1,93% (active)
15,CC[C@H]1CN2CC[C@H]1C[C@H]2[C@H](O)c1cc(-c2ccccc2C)nc2ccc(OC)cc12,98% (active)
